Laboratory results: PubChem BioAssay AID624114 (Johns Hopkins Ion Channel Center, 2012)
Screen size: about 4,000 compounds; about 15 (0.4%) were called active.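 Rule for the calls: active = calcium fluorescence ratio, averaged over duplicates, at least 3 SD of the buffer-well ratio, meaning a nonspecific response in receptor-free cells; inactive = the rest.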 Only a sample is shown.

Experiment: nonspecific Ca2+ flux in HEK293 lacking MrgX1 – cell-based, Fluo-4 calcium flux, duplicate, counter-screen for MrgX1 allosteric activator project, primary screen (AID 624114)
Conditions: parental HEK293 calcium flux, Fluo-4 fluorescence ratio; at 10 µM

SMILES	outcome
c1ccc(-c2[nH]ncc2-c2nc3ccccc3[nH]2)cc1	inactive
COc1ccccc1Oc1nc(-c2cccnc2)nc2ccccc12	inactive
O=c1c2cc(Br)ccc2nc(-c2cccc(Cl)c2)n1O	inactive
COc1ccc([N+](=O)[O-])cc1NC(=O)COC(=O)/C=C/c1ccco1	inactive
C=CCSc1nc(Cc2ccc(Cl)cc2)nc2ccccc12	inactive
NC(=O)c1c(Nc2nc3c(F)cccc3s2)sc2c1CCCC2	inactive
CCN(CC)CC(=O)Nc1nn(-c2ccccc2)nc1C(N)=O	inactive
Cc1ccc(C(=O)COC(=O)CCN2C(=O)C3C4CC(C(Br)C4Br)C3C2=O)cc1 (stereo not drawn)	inactive
Cc1ccc(-n2cnc3ncnc(-c4ccccc4)c32)cc1	inactive
CCOC(=O)Nc1ccc2c(c1)N(C(=O)CCN1CCN(CCO)CC1)c1ccccc1CC2	inactive
O=C(NC1CCCCC1)C1c2ccccc2C(=O)N1Cc1ccco1 (stereo not drawn)	inactive
Cc1cc2oc3ccc(NCCC4CCCN4C)cc3c(=O)c2cc1C (stereo not drawn)	inactive
COCCCNC(=O)C1CCN(c2ccc(N3CCOCC3)nn2)CC1	inactive
Cc1cc(Br)ccc1NC(=O)c1cnc(N2CCN(c3ccccn3)CC2)c2ccccc12	inactive
Cc1ccc(S(=O)(=O)N(C)c2nc3ccccc3n3c(C(C)C)nnc23)cc1	inactive
CC1CCN(S(=O)(=O)c2nnc(NC(=O)COc3ccccc3F)s2)CC1	inactive
Cc1ccc(-c2nn(C(C)(C)C)c3ncnc(N)c23)cc1	inactive
CCC1CCCCN1CCNC(=O)c1[nH]c(C)c(C(C)=O)c1C (stereo not drawn)	inactive
O=C(CSc1ncccn1)NC(=O)NCc1ccccc1	inactive
CC1CCCCN1S(=O)(=O)c1ccc(C(=O)Nc2nnc(-c3cccs3)o2)cc1 (stereo not drawn)	inactive
O=C(Nc1nc2c(F)cc(F)cc2s1)C1COc2ccccc2O1 (stereo not drawn)	inactive
O=C1C(=O)N(CC2COc3ccccc3O2)c2ccccc21 (stereo not drawn)	inactive
COc1cccc(CNC(=O)C2CCN(S(=O)(=O)c3cccc4cccnc34)CC2)c1	inactive
COc1ccc(C(=O)NC(=S)NNC(=O)CCc2ccccc2)cc1	inactive
CCOC(=O)C1=C(O)/C(=C/c2cc(C)n(-c3ccccc3)c2C)N=C1C	inactive

SMILES	outcome
Cc1ccc2nc(Nc3ccccc3)cc(C)c2c1	inactive
Cc1ccc(Cc2cnc(N)s2)o1	inactive
O=C(CSc1nncn1-c1cccnc1)N1CCOCC1	inactive
COc1ccc(OC)c(C(=O)c2ccc(Cl)cc2)c1	inactive
CCCc1cc(=S)n2c([nH]c3ccccc32)c1C#N	inactive
Nc1cc(OC(=O)c2ccccc2Br)nn1S(=O)(=O)c1ccccc1	inactive
CC(C)(C)n1c(=O)[nH]c2c(c1=O)CCC2	inactive
CCOC1CCCCC1NS(=O)(=O)c1ccc(Cl)cc1 (stereo not drawn)	inactive
C=CCOc1cccc(C2C(C(=O)c3ccc(C)o3)=C(O)C(=O)N2c2nnc(C)s2)c1 (stereo not drawn)	inactive
Cc1cccc(-n2c(Cc3cc(=O)[nH]c(=O)[nH]3)nnc2SC(C)C)c1	inactive
O=C1CCCc2c1nc(-c1cccc(Cl)c1)n2O	inactive
Cc1nc(N2CCN(c3ccccn3)CC2)c2c(C)c(C(=O)Nc3ccc(F)c(Cl)c3)sc2n1	inactive
Cc1cc(C)n(CCNC(=O)CC2C(=O)NCCN2Cc2ccc(C)o2)n1 (stereo not drawn)	inactive
COc1ccc(S(=O)(=O)N2CCN(C(=O)NC3CCCCC3)CC2)cc1	inactive
CCCCC(=O)Nc1ccc2c(c1)C(=O)NC2=O	inactive
Cc1nn(-c2ccccc2)c(C)c1NC(=O)COc1ccc(Cl)cc1Cl	inactive
Cc1ccc(-n2[nH]c(C)c(/C=N/N3C(=O)c4cccc5cccc(c45)C3=O)c2=O)cc1	inactive
COC(=O)Cc1cc(=O)n(-c2nc3ccccc3s2)[nH]1	inactive
O=C1C(Cc2ccc(O)cc2)NC(=S)N1Cc1ccccc1 (stereo not drawn)	inactive
Clc1ccc(C=NC23CN4CN(CN(C4)C2)C3)cc1	inactive
CC(C)CC(=O)NC(=S)NNC(=O)c1cccc([N+](=O)[O-])c1	inactive
Cc1[nH][nH]c(=O)c1C(c1ccc(-c2ccc(Cl)cc2)o1)c1c(C)[nH][nH]c1=O	inactive
O=C(Oc1ccc(C(=S)N2CCOCC2)cc1)c1ccc(F)cc1	inactive
COC(=O)c1ccc(C2C3=C(Nc4nnnn42)c2ccccc2OC3)cc1 (stereo not drawn)	inactive
Clc1ccc(-c2nc3ccccn3c2CN2CCSCC2)cc1	inactive

SMILES	outcome
CCOCc1nnc(NC(=O)CCC2CCCCC2)s1	inactive
Cc1ccc2nc(-c3ccc(NC(=O)CN(C)S(=O)(=O)c4ccccc4)cc3)sc2c1	inactive
Cc1ccc(N/C(N)=N/c2nc(C(F)(F)F)cc(C(F)(F)F)n2)cc1	inactive
Cc1cccc(NC(=O)C(C)N2C(=O)C3C4CC(C(Br)C4Br)C3C2=O)c1 (stereo not drawn)	inactive
O=c1cc(CSc2ccccn2)nc(N2CCN(c3ccccc3)CC2)[nH]1	inactive
CCN(c1cccc(C)c1)S(=O)(=O)c1ccc(-c2coc(C)n2)cc1	inactive
CC(C)CC(=O)N/C(N)=N/c1nc2ccccc2s1	inactive
Cc1nn(-c2ccccc2)c2c1C(c1ccc(F)cc1)C(C#N)=C(N)O2 (stereo not drawn)	inactive
CCOc1ccc(C(=O)NC2CCN(S(=O)(=O)CC)CC2)cc1	inactive
CCOC(=O)CNC(=O)CSc1nc2cccnc2n1CC	inactive
Cc1nc(C)c(-c2csc(NCCc3ccccc3)n2)s1	inactive
C(=N\n1cnnc1)/c1cccnc1	inactive
Cc1cccc(NC(=O)COc2ccccc2C)n1	inactive
O=C(Nc1ccc(Br)cc1F)C1CC(=O)N(C2CCCCC2)C1 (stereo not drawn)	inactive
COc1ccc(Cc2nc(-c3ccccn3)no2)cc1OC	inactive
COC(=O)c1ccc(COC(=O)C2CCN(S(=O)(=O)c3c(Cl)cccc3Cl)CC2)o1	inactive
COCC(C)NC(=O)c1ccc(Cl)c(Cl)c1 (stereo not drawn)	inactive
CCOc1ccc(C2=CC(c3ccccc3)n3ncnc3N2)cc1 (stereo not drawn)	inactive
CCOC(=O)Cc1csc(SCc2cc(=O)oc3cc(O)ccc23)n1	inactive
O=C(Nc1ccc(Cl)cc1)Nc1ccc(Oc2cccnc2)nc1	inactive
O=C(COc1ccc(Cl)cc1)NC(=S)Nc1ccccc1N1CCOCC1	inactive
N#CC1=C(N)Oc2c(sc3ccccc23)C1c1ccco1 (stereo not drawn)	inactive
O=C(CN1CCN(c2ccccn2)CC1)NC1CCCCC1	inactive
COc1ccc(S(=O)(=O)N2CCOCC2)c(C)c1C	inactive
Cc1cc2ncn(CCCCOc3ccccc3)c2cc1C	inactive

SMILES	outcome
CCN(CC)c1ccc2oc(=O)c(C)nc2c1	inactive
CN1C(CC(=O)Nc2ccc(Br)cc2)c2ccccc2CC1(C)C (stereo not drawn)	inactive
COc1ccc(C(=O)NC(=S)NC2CCCCC2)cc1	inactive
O=C(Nc1ccccc1Cl)N1CCN(c2ccc3nncn3n2)CC1	inactive
COC(=O)c1c(NC(=O)c2c(Cl)cnn2C)sc(C)c1C	inactive
CCOC(=O)c1[nH]c2ccc(C)cc2c1N=C(C)N(C)C	inactive
Cc1cccc(Cn2cnc3c(N)c(C)c(C)cc32)c1	inactive
Cc1ccc(OC(=O)c2cc3ccccc3o2)cc1	inactive
CCOC(=O)c1cn(Cc2cccc(C)c2)nn1	inactive
C=CCNC(=O)c1csc(-c2ccccc2)n1	inactive
O=C(c1cccs1)C1C(c2ccc(Br)cc2)NC(=S)NC1(O)C(F)(F)F (stereo not drawn)	inactive
CC(=O)Nc1ccc(OC(=O)COc2ccc(Br)cc2)cc1	inactive
O=C(c1ccc(O)cc1)c1ccc(C(=O)O)c(C(=O)O)c1	inactive
O=C1Cc2ccccc2Sc2ccc(Cl)cc21	inactive
CC(Oc1ccc(F)cc1)C(=O)Nc1ccccc1C(=O)NC1CC1 (stereo not drawn)	inactive
O=C(c1ccc(OC2CCN(C(=O)c3cccnc3)CC2)cc1)N1CCCCCC1	inactive
O=C(COC(=O)c1ccc(NS(=O)(=O)c2cccs2)cc1O)Nc1ccc(F)cc1	inactive
COc1cc(C(F)(F)F)nc2c(Br)c(C(C)(C)C)nn12	inactive
Cc1cc(Nc2cc(N3CCN(C)CC3)nc(Sc3ccc(NC(=O)C4CC4)cc3)n2)n[nH]1	inactive
CC(=O)N1c2ccc(S(=O)(=O)N3CCCC(C(=O)Nc4cccc(Cl)c4)C3)cc2CC1C (stereo not drawn)	inactive
CCCCOC(=O)CNc1nnc(SCC(=O)OCC)[nH]c1=O	inactive
COc1ccc(OC)c(Nc2nc3ccccc3n3cnnc23)c1	inactive
Fc1cccc(Cl)c1COc1ccc(-c2nnco2)cc1	inactive
